Dicer processing: inhibitors of Dicer pre-microRNA processing, primary screen, biochemical, cat-ELCCA, chemiluminescence. Endoribonuclease Dicer (Homo sapiens), Q9UPY3. cat-ELCCA pre-miR-21 Dicer processing; stronger effect = higher value. z-score at 25 µM. 47,000 tested, 6% active; in the data active = z-score above about 3, passing the limit was not always enough;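 also: plate controls were vehicle for no effect and no enzyme for full effect; higher signal means more uncleaved substrate so more Dicer inhibition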
Target sequence (Q9UPY3 whole entry, looked up): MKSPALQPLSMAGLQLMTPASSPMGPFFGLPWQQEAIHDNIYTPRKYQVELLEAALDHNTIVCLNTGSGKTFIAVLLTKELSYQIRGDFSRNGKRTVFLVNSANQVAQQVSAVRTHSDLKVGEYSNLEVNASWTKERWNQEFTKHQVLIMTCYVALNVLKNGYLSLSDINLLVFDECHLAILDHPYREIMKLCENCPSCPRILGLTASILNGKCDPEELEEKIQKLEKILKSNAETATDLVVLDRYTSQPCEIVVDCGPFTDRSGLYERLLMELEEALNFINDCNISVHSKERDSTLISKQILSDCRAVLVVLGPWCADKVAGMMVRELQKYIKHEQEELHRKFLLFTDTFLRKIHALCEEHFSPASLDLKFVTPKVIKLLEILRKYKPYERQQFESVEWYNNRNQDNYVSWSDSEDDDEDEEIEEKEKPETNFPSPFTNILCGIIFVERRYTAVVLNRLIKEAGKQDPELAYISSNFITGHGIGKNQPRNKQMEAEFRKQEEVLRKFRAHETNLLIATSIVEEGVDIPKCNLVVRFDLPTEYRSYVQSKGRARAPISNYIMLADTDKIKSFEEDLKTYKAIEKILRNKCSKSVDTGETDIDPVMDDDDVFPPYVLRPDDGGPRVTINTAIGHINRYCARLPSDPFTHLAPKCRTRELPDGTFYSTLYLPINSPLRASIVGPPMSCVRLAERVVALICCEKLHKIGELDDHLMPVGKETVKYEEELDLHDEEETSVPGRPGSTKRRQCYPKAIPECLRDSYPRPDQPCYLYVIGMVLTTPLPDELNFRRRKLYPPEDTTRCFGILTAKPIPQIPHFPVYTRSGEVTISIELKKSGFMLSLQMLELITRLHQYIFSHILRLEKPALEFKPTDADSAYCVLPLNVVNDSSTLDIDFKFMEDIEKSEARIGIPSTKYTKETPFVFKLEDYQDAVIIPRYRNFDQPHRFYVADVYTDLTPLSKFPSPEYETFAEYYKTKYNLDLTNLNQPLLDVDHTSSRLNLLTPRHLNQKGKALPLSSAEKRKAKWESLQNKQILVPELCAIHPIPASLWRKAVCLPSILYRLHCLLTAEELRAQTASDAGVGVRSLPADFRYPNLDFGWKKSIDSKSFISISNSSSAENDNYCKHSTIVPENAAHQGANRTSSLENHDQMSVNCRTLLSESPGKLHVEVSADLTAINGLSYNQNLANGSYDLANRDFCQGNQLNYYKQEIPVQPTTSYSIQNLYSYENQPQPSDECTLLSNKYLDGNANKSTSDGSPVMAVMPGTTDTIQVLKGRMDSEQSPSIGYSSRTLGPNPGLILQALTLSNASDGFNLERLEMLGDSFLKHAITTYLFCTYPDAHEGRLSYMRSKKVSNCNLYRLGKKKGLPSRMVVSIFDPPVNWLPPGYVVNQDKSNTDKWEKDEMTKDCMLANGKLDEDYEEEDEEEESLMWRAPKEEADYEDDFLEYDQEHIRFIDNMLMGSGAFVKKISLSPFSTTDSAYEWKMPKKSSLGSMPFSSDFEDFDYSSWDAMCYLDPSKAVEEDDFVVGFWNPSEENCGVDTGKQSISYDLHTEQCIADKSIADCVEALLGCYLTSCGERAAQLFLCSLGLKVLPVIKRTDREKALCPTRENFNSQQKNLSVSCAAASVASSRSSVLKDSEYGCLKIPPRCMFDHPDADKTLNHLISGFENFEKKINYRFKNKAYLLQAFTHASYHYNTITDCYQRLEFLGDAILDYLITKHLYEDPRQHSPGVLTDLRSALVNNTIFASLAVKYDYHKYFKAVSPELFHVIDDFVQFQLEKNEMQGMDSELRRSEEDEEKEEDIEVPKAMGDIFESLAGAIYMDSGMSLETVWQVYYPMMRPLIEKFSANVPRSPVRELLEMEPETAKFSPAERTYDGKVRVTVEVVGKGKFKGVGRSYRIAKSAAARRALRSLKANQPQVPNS
* marks the source's active call; other numbers are inactive results; ! = a repeat was not active. The sample as a whole holds a higher share of hits than the screen did.

SMILES	Dicer processing
CC(C)=NN/C(N)=N/C(=S)Nc1ccccc1	4*
CC(C)(CC(=O)O)CC(=O)N1CCCN(c2c(Cl)cncc2Cl)CC1	1.9
O=C(Nc1ncn[nH]1)c1cc2ccccc2o1	4.9*
CCOC(=O)C(NC(=O)c1cccc(Cl)c1)(Nc1ccccc1C(F)(F)F)C(F)(F)F (centres undefined)	-0.36
Nc1ccc(CCc2nc3ccc(N)cc3[nH]2)cc1	0
CC(C)CCCC(C)C1CCC2C3CC(O)[C@@]4(O)CC(O)CCC4(C)C3CCC12C (some centres undefined)	-0.68
CC1(C)CC(=O)C2=C(C1)N1C(=C(C#N)C2c2ccccc2F)N=C(N)c2ccccc21 (centres undefined)	3.2*
COc1ccc(S(=O)(=O)N2CCN(S(=O)(=O)c3ccc4ccccc4c3)CC2)cc1	1.1
Cn1c(CNC(=O)OC(C)(C)C)nnc1SCC(=O)NCc1ccccc1	0.45
CC(C)n1c(NC2CCCCC2)nc2c1c(=O)[nH]c(=O)n2C	0.15
CCNc1nc(-c2ccc(Cl)cc2)c(-c2ccc(C)cc2)s1	-2.2
CCCCCC(=O)Oc1ccc(N2C(=O)C3CCCCC3C2=O)cc1 (centres undefined)	-0.68
Cc1onc(-c2c(Cl)cccc2Cl)c1N(C)C(=O)N1CCCCC1	13
O=[N+]([O-])c1c(N2CCCC2)ccc2nsnc12	-0.7
C/C(=N\NC(=O)/C=C/C(=O)O)c1ccc([N+](=O)[O-])cc1	0.71
CN(C)c1ccc(CNc2nc3ccccc3n2CCN2CCCCC2)cc1	2.2
COc1cccc2c1OC(c1cccnc1)N1N=C(c3cc(C)ccc3O)CC21 (centres undefined)	2.3
CCOc1ccccc1Nc1cc(C)nc2ccc(OC)cc12	1.7
Cc1c(C)c(C)c(S(=O)(=O)Nc2ccc(Cl)cc2Cl)c(C)c1C	-0.12
c1ccc(Nc2nc3c(s2)Cc2ccccc2-3)cc1	-1.4
CCOC(=O)C(O)(NC(=O)c1ccccc1C)C(F)(F)F (centres undefined)	2.6
CCc1ccc(CN(C)CCc2ccccn2)cc1	1.9
CCCc1c(O)ccc2c(=O)cc(C(=O)OC)sc12	-0.58
COC(=O)c1ccc([C@@H]2Nc3c(OC)ccc(Cl)c3[C@@H]3C=CC[C@@H]32)cc1	1.4
S=c1nc(-c2ccccc2)n(Cc2ccccn2)c2c1CCCC2	2
SMILES	Dicer processing
CC(C)(C)NC(=O)CSc1nc2ccccc2[nH]1	4.9*
COC(=O)C1CCCC(C(=O)OC)C1=O (centres undefined)	0.03
S=c1[nH]nc(NCCc2ccc(Cl)cc2)s1	3.3*
CC(CN1c2ccccc2Sc2ccccc21)N(C)C (centres undefined)	3.8*!
CC(=O)Nc1nc(C)c(-c2csc(Nc3ccccn3)n2)s1	-0.82
CCS(=O)(=O)n1nc(-c2ccco2)nc1SCc1ccccc1	2.9
Cc1ccc(C)c(S(=O)(=O)N(C(=O)c2cccnc2)c2ccc3oc(=O)sc3c2)c1	13
CC(=O)c1ccc(NC(=O)CN2CCN(CC(=O)Nc3ccc(C(C)=O)cc3)CC2)cc1	1.6
CC1=NN(c2cccc(C(=O)O)c2)C(=O)C1	-3.6
CC1CC(C)(C)N(C(=O)Nc2ccccc2)c2ccccc21 (centres undefined)	1.2
COC(=O)c1c(NC(=O)c2ccccc2Br)sc2c1CCC2	1.4
COc1ccc(-c2nc(SCc3ccccc3)n(S(C)(=O)=O)n2)cc1	5.2*
CN(CCc1ccccn1)Cc1ccc(Cl)cc1	3.7*
COc1ccc(-c2c(N)nc(-c3ccc(Cl)cc3)nc2SC)cc1	1.3
C/C(=N\N=C(/N)SCc1c(Cl)cccc1Cl)c1ccc(Cl)c(Cl)c1	0.06
CC1=C(C(=O)OCCOc2ccccc2)C(c2ccc(C)s2)C2=C(CCCC2=O)N1 (centres undefined)	-0.76
CCOc1cc(C2C3=C(CCCC3=O)NC3=C2C(=O)CCC3)cc(Cl)c1OC	-0.56
CC(Oc1ccc(Oc2ccc(C(F)(F)F)cc2)cc1)C(=O)NNc1cnc2ccccc2n1 (centres undefined)	4.9
CC(=O)O[C@@H]1[C@H]2OC(C)(C)O[C@H]2O[C@@H]1C(O)CO (some centres undefined)	-1.4
COc1ccc(-c2[nH]c(SC)nc(=S)c2C#N)cc1	-2
O=C(Oc1cccc2cccnc12)c1ccccc1	-0.08
CN1NC(c2ccc(Cl)cc2)/C(=N\OC(=O)c2ccc(C(C)(C)C)s2)SC1=S (centres undefined)	1.8
NC(=O)Cn1c(CSc2nc3ccccc3n2Cc2ccccc2)nc2ccccc21	4.2*
O=C(COc1ncnc2cc(Cl)ccc12)c1ccc2c(c1)OCCCO2	1
CC(C)(C)n1nc(C2CC2)c(Br)c1NC(=O)c1ccccc1Cl	-1.5
SMILES	Dicer processing
CC(=O)Nc1c(-c2ccccc2)oc2ccccc2c1=O	3.3*
O=C1/C(=C\c2ccc(Cl)cc2)N=C(c2ccccc2)N1CCc1csc2ccccc12	2.3
CCSc1nnc2c(n1)OC(CC)=Nc1ccccc1-2	-1.2
O=c1nc(SCc2ccccc2Cl)nc(-c2ccc(Cl)cc2)[nH]1	0.58
Cc1ccc(-c2cc(Cc3cccn3-c3ccc(Cl)cc3)c(=O)[nH]n2)cc1	3.8*
CCN(CC)CC(O)Cn1ccc2ccccc21 (centres undefined)	-0.44
Cn1cc(C(=O)O/N=C/c2ccc(Cl)cc2)c(C(F)(F)F)n1	1.9
Cc1cc(=O)oc2cc(OS(=O)(=O)c3cc(C(F)(F)F)cc(C(F)(F)F)c3)c(Cl)cc12	4.2*
O=c1c2c(-c3ccc(-c4ccccc4)cc3)csc2ncn1-c1ccccc1	0.15
O=C(Cn1cc(C(=O)c2ccco2)c2ccccc21)NCCc1c[nH]c2ccccc12	4*
COc1ccc(/C=C2/N=C(C)OC2=O)cc1	-0.48
CCOC(=O)c1nn(-c2ccccc2)c(=O)c2c(N)c(C#N)c(-c3ccccc3)cc12	-1.2
FC(F)(F)c1ccnc(Oc2ccc(I)cc2)n1	-1.5
COCCN1C(=O)C(=O)/C(=C(/O)c2ccccc2)C1c1ccc(F)cc1 (centres undefined)	-0.15
COCCCNC(=S)NNS(=O)(=O)c1ccc(C)cc1	0.29
CCCn1c(NCc2cccs2)nc2ccccc21	3.1*
Nc1ccc(-c2nc3c(N)cccc3[nH]2)cc1	15
O=C(COc1cccc2cccnc12)N1CCN(C(=O)COc2cccc3cccnc23)CC1	0.42
COc1ccc(C2C3=C(CC(C)(C)CC3=O)Nc3ccc4ccccc4c32)cc1OC (centres undefined)	-0.75
CN1CCN(CC(=O)N2c3ccccc3C=Cc3ccccc32)CC1	7*
COc1cc2c(cc1OC)C(C)N(C(=S)Nc1cc(OC)c(OC)c(OC)c1)CC2 (centres undefined)	2.3
O=C1NC(c2ccc(Cl)c(Cl)c2)Nc2ccccc21 (centres undefined)	-1.2
COc1ccc(OC)c(C2SCCN2S(=O)(=O)c2ccc(F)cc2)c1 (centres undefined)	-0.82
O=C(c1nn2c(c1Cl)NC(c1ccc(Br)cc1)CC2C(F)(F)F)N1CCCCC1 (centres undefined)	-1.3
CCOc1c(C)nc(C)c(OCC)c1-c1cccc([N+](=O)[O-])c1	-1.7
O=C(O)C(=O)CCc1cccs1	2.5
CSCCC1Oc2ccccc2C2CC(c3cc(C)ccc3O)=NN12 (centres undefined)	0.58
COc1cccc(Nc2nc(N)nc(CN3CCc4ccccc4C3)n2)c1	0.68
Fc1ccc(CN2CCCN(Cc3ccc(F)cc3)C2c2ccc3c(c2)CCO3)cc1	-0.74
COc1ccccc1C1CCN(c2nc(-c3ccccc3)ns2)CC1	0.49

Bioassay records from PubChem BioAssay.
